96 compounds from PubChem BioAssay AID651558 (National Center for Advancing Translational Sciences (NCATS), 2012) can be followed below.

Each structure is given as a SMILES string. Hit rate of the full screen: of about 1,200 compounds, about 480 (40%) were called active. Inconclusive results (about 29%) are left out. Some of the results follow. Values without a mark were called inactive. Calls follow the shape of the dose curve; as a rule, active = well fitted inhibition curve with a large enough effect; inconclusive = small, poorly fitted or top-dose-only effect; inactive = no such curve, though single readings can be large or run the other way.
% is scaled to controls: 0 for no effect and ±100 for the full control effect; potency is read from the fitted curve at half-maximal effect.

A short description of the test: qHTS Assay to Find Inhibitors of Chronic Active B-Cell Receptor Signaling: Hit Validation in Primary Screen. Also: nearly all actives have a fitted effect of over 75% in size. Conditions: ABC-DLBCL IkB-luc/CBR ratio luminescence, 4 h; series mostly up to 46.1 µM; activity change, negative = inhibition: at the top concentration. The gist of the method: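 TMD8 ABC-DLBCL cells carrying doxycycline-inducible IkBa-green luciferase fusion and free red luciferase, 0.5% FBS, dosed 46 uM–3 nM with doxycycline for 4 h at 37C. Green/red luminescence ratio normalized to basal and 10 uM MG-132.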
(In general: Quantitative high-throughput screening tests each substance at several concentrations.)
`O=C(CNC(=O)c1ccco1)N=Nc1c(O)n(CCc2ccccc2)c2ccccc12`: the Potency was 5.8 µM (active).

On to `COc1ccc2c(c1)C(C)=CC(C)(C)N2S(=O)(=O)c1ccc(Br)cc1`, for which the Potency is 3.26 µM (active).

With `CCn1c2ccccc2c2cc(Nc3cc(C)nc4ncnn34)ccc21`, the Potency was 16.4 µM (active).

In the case of `O=C(CCCN1C(=O)/C(=C/c2ccccc2OC(F)F)SC1=S)Nc1cccnc1`, the Potency was 7.31 µM (active).

On to `C[C@]12CCC(=O)C=C1CC[C@@H]1[C@@H]2[C@@H](O)C[C@@]2(C)[C@H]1CC[C@]2(O)C(=O)CO`, for which the “activity change, negative = inhibition” value was 53.5%.

On to `Cc1noc(C)c1COc1ccc(CC(=O)NCc2ccccc2)cc1`, for which the Potency was 14.6 µM (active).

For `Cc1cc(C)c2ccc(/C=N/O)nc2c1O`, the “activity change, negative = inhibition” value is -9.13%.

With `COc1cc(C(=O)N2CCN(c3cc(Cl)ccc3Cl)CC2)cc(OC)c1OC`, the Potency was 1.16 µM (active).

Take `CSc1ccc(COC(=O)c2cc([N+](=O)[O-])ccc2N2CCOCC2)cc1`: the Potency was 0.58 µM (active).

`CCN(CC)S(=O)(=O)c1ccc(N2CCOCC2)c(NC(=O)c2[nH]c(C)c(C(C)=O)c2C)c1`: the “activity change, negative = inhibition” value is 103%.

Consider `N#CCSc1nc(N)c(C#N)c(C2CCCCC2)c1C#N`, for which the “activity change, negative = inhibition” value was -9.34%.

`Cc1ccc(C(=O)Oc2ccc(Cl)c3cccnc23)cc1[N+](=O)[O-]`: the “activity change, negative = inhibition” value is -15.7%.

With `CNC(=O)[C@H]1O[C@@H](n2cnc3c(NCc4cccc(I)c4)nc(Cl)nc32)[C@H](O)[C@@H]1O`, the Potency was 2.31 µM (active).

For `CCOc1ccccc1CNS(=O)(=O)c1ccc(-c2cnc(C3CC3)o2)cc1`, the Potency was 7.31 µM (active).

Take `COc1ccc(C=C2c3ccccc3C(=O)c3ccccc32)c(OC)c1`: the Potency was 4.61 µM (active).

In the case of `CN(C)c1ccc(C(=O)c2ccc(N(C)C)c3ccccc23)cc1`, the Potency is 0.291 µM (active).

For the compound `Cc1ccc(Nc2nc(-c3c(C)nc4ncccn34)cs2)cc1`, the Potency is 4.11 µM (active).

Turning to `Cc1ccccc1-c1nc2c3ccccc3nc(=S)n2[nH]1`, the “activity change, negative = inhibition” value is -3.4%.

Regarding `O=C(N/N=C/c1ccc(Cl)cc1)c1n[nH]c2c1CCCC2`, the Potency is 2.06 µM (active).

`COc1cc(C(=O)N/N=C/c2ccsc2C)cc(OC)c1OC`: the Potency was 2.31 µM (active).

Regarding `C/C(=N\NC(=O)c1c([N+](=O)[O-])c(C)nn1C)c1ccc(NC(=O)C2CCCC2)cc1`, the Potency is 9.2 µM (active).

On to `CCOc1ccccc1N=NC1C(=O)N(C(N)=S)N=C1C` (stereo unspecified), for which the “activity change, negative = inhibition” value was 24.5%.

`COc1ccccc1N1CCN(C(=O)C2c3ccccc3Oc3ccccc32)CC1`: the Potency is 16.4 µM (active).

Consider `COC(=O)c1ccc(C)c(NS(=O)(=O)c2ccc3c(c2)OCCO3)c1`, for which the Potency was 9.2 µM (active).

Regarding `Oc1ccccc1-n1c(-c2ccccc2)ccc1-c1ccccc1`, the “activity change, negative = inhibition” value is -13.2%.

As to `Cc1ccc(Cl)cc1NC(=S)N/N=C/c1cccc2ccccc12`, the “activity change, negative = inhibition” value was 94.8%.

`CC(=NNC(=O)c1cc(C)nc2ccccc12)c1ccc(N2CCOCC2)cc1`: the “activity change, negative = inhibition” value was -17.3%.

As for `COc1ccccc1NS(=O)(=O)c1cccc(C(=O)N/N=C/c2cn(-c3ccccc3)nc2-c2ccccc2)c1`, the “activity change, negative = inhibition” value was 37.2%.

Turning to `Clc1ccc2nc(-c3ccccc3)nc(C(Cl)Cl)c2c1`, the Potency is 4.61 µM (active).

For the compound `COc1cc(OC)cc(C(=O)N2CC(=O)Nc3ccccc32)c1`, the Potency is 14.6 µM (active).

With `COc1ccc(C2=Nn3c(nnc3-c3ccc(OC)cc3)SC2)cc1`, the Potency is 14.6 µM (active).

As for `COc1ccc(CNC(=O)COc2ccc(C(=O)c3ccc(F)cc3)cc2)cc1`, the Potency is 3.26 µM (active).

As to `COc1ccc(/C=C/C(=O)c2cc(Br)ccc2OC(=O)c2ccco2)cc1OC`, the Potency was 5.8 µM (active).

As for `CCOc1cc(/C=C(/C#N)C(=O)Nc2ccc(O)cc2)cc(Br)c1O`, the Potency is 2.06 µM (active).

With `CCN1C(=O)C(O)(C2COC(C)(C)CC2=O)c2cc(Br)ccc21` (stereo unspecified), the Potency was 18.4 µM (active).

On to `CCC1=Nc2cc(C(=O)NCc3cccnc3)ccc2Sc2ccc(C)cc21`, for which the Potency was 18.4 µM (active).

Regarding `C=CCNc1ncnc2c1ncn2C1OC(CO)C(O)C1O` (stereo unspecified), the Potency was 23.1 µM (active).

`COc1ccc(NC(=O)C(=O)NCC2CCCN2S(=O)(=O)c2ccc(C)cc2)cc1` (stereo unspecified): the Potency is 0.517 µM (active).

With `Cc1ccc(C2OCC3(CO)COC(c4ccc(C)cc4)N23)cc1` (stereo unspecified), the “activity change, negative = inhibition” value is -6.87%.

For the compound `COc1ccc(C(=O)Nc2ccc(-n3nncc3-c3ccc(OC)c(OC)c3)cc2)cc1`, the Potency was 2.06 µM (active).

Turning to `Cc1cc(C)cc(N2CC(O)=C(c3nc4ccccc4c(=O)[nH]3)C2=N)c1`, the “activity change, negative = inhibition” value was -26%.

For the compound `Cc1ccc(C(=O)c2cc([N+](=O)[O-])ccc2N2CCOCC2)c(C)c1`, the Potency was 4.61 µM (active).

Consider `CCC(C)NC(=O)c1ccccc1NC(=O)c1ccc(CSc2ccccc2)cc1` (stereo unspecified), for which the “activity change, negative = inhibition” value was 39.9%.

For `CCOc1ccccc1NC(=O)Cn1nnc(C(=O)NCc2cccs2)c1N`, the Potency is 2.59 µM (active).

As to `Cc1noc(C)c1COc1cccc(C(=O)OCC(=O)N2CC(=O)Nc3ccccc32)c1`, the Potency was 20.6 µM (active).

Regarding `N#CC1=C(S)N(c2ccc(F)cc2)C(c2ccco2)NC1=O` (stereo unspecified), the “activity change, negative = inhibition” value was 46.1%.

On to `COc1cc(C(=O)NC2CCN(Cc3nnnn3Cc3ccc(F)cc3)CC2)cc(OC)c1OC`, for which the “activity change, negative = inhibition” value is -15.1%.

Turning to `C/C(=N\NC(=O)c1ccc(F)cc1)c1ccccn1`, the “activity change, negative = inhibition” value was -9.46%.

Turning to `COc1ccc(C2=Nn3c(nnc3-c3ccccc3OC)SC2)cc1OC`, the Potency was 1.3 µM (active).

Take `COc1ccc(/C(C)=N/Nc2ncc(Cl)cc2Cl)c(O)c1`: the “activity change, negative = inhibition” value is -7.99%.

Turning to `CCc1ccc(/C=N/NC(=O)c2cc(C3CC3)nc3ccccc23)s1`, the Potency was 16.4 µM (active).

For the compound `Cc1ccc(C(=O)O)cc1NC(=S)NC(=O)C(c1ccccc1)c1ccccc1`, the “activity change, negative = inhibition” value is -10.3%.

In the case of `O=C(N/N=C/c1ccc(O)cc1)c1[nH]c2ccc(Br)cc2c1-c1ccccc1`, the Potency is 1.3 µM (active).

For `CCOc1ccc(C(=O)NC(=S)Nc2cccc(S(=O)(=O)NC3=NCCC3)c2)cc1`, the Potency is 18.4 µM (active).

On to `N#CC1=C(N)OC2=C(CCc3ccccc32)C1c1ccccc1` (stereo unspecified), for which the Potency is 2.59 µM (active).

Consider `CC(C)CCOc1ccc(CO[C@@H]2[C@H]3OC(C)(C)O[C@H]3O[C@@H]2C(O)CO)cc1` (stereo partly specified), for which the “activity change, negative = inhibition” value was -2.53%.

Regarding `O=Cc1ccc(O)c2ncccc12`, the “activity change, negative = inhibition” value is -2.92%.

As for `Cc1c(C(=O)Oc2cccc3cccnc23)oc2ccccc12`, the “activity change, negative = inhibition” value was -1.8%.

`COc1cc(C(=O)O/N=C(\N)c2ccc([N+](=O)[O-])cc2)cc(OC)c1OC`: the “activity change, negative = inhibition” value is 51.1%.

On to `COc1cccc(Nc2sc(C(=O)c3ccc(Cl)cc3)c(N)c2C(=O)NCc2ccc(C)cc2)c1`, for which the Potency is 1.3 µM (active).

In the case of `C/C(=N\NC(=S)NCCc1ccccc1)c1cccc(Br)c1`, the “activity change, negative = inhibition” value was 4.84%.

Consider `COCCCNC(=O)C[C@H]1C[C@H](C(=O)N2CCCCC2)[C@@]2(C)c3[nH]c4ccc(Cl)cc4c3CCN2C1=O`, for which the “activity change, negative = inhibition” value is -15.7%.

As to `COc1cc2c(cc1OC)C(c1ccc(OC)c(OC)c1OC)CC(=O)N2` (stereo unspecified), the Potency is 23.1 µM (active).

As for `COc1ccc(C2CC(c3c(O)cc(C)oc3=O)=NCCS2)c(OC)c1` (stereo unspecified), the Potency is 1.16 µM (active).

For the compound `COc1ccc(OCC(O)CN2CCN(c3ccccc3)CC2)cc1` (stereo unspecified), the “activity change, negative = inhibition” value is -11.5%.

Consider `CCc1cc2c(SCC(=O)NC3CC3)ncnc2s1`, for which the “activity change, negative = inhibition” value was -21.8%.

For `COc1ccccc1-c1cc(C(=O)Nc2cccnc2)no1`, the “activity change, negative = inhibition” value is 154%.

For `CNC(=S)N/N=C(\C)c1cccc([N+](=O)[O-])c1`, the “activity change, negative = inhibition” value is 36%.

As for `COC(=O)c1cnc(Oc2ccc(NC(=O)NC(=O)c3c(OC)cccc3OC)cc2)cc1C(F)(F)F`, the Potency is 1.84 µM (active).

Consider `COc1ccc(-c2nn(-c3ccccc3)cc2/C=N/NC(N)=S)cc1OC`, for which the Potency was 20.6 µM (active).

As to `O=C(N/N=C/c1cccs1)c1cc(-c2ccncc2)nc2ccccc12`, the Potency was 2.59 µM (active).

For `COc1cc(C2C(C#N)=C(N)Oc3cc4c(cc32)OCO4)cc(OC)c1OC` (stereo unspecified), the Potency is 0.461 µM (active).

`Cc1ccccc1NC(=S)NCc1ccc2c(c1)cc(C)n2C`: the Potency is 1.46 µM (active).

For the compound `CCOc1ccccc1C1C2=C(COC2=O)Nc2cc3c(cc21)OCO3` (stereo unspecified), the Potency was 1.3 µM (active).

For `CC(=O)Nc1ccc(S(=O)(=O)NCC(=O)OC(C)c2ccccc2Cl)cc1` (stereo unspecified), the “activity change, negative = inhibition” value was -9.59%.

Regarding `Cc1cccc(NC(=O)c2ccc(C(=O)Nc3cccc(C)c3)nc2)c1`, the Potency was 10.3 µM (active).

Regarding `COc1ccc(C(=O)N/N=C/c2ccccc2OC(=O)c2ccccc2)cc1`, the Potency was 0.651 µM (active).

On to `COc1cc2c(c(OC)c1OC)-c1ccc(OC)c(=O)cc1[C@@H](N(C)CC#CCO)CC2`, for which the Potency was 0.259 µM (active).

Consider `CCOc1ccc(CCNC(=O)c2cc(=O)[nH]c3ccc(S(=O)(=O)N4CCCCC4C)cc23)cc1OCC` (stereo unspecified), for which the “activity change, negative = inhibition” value is 13.6%.

With `COc1ccc2nc(NC(=S)NC(=O)c3ccco3)sc2c1`, the “activity change, negative = inhibition” value was 0.56%.

With `CC1(C)N=c2ccc([N+](=O)[O-])c(N)c2=[N+]1[O-]`, the “activity change, negative = inhibition” value was 54.3%.

As for `Cc1ccc(COC(=O)c2cc([N+](=O)[O-])ccc2N2CCOCC2)cc1`, the Potency was 5.8 µM (active).

Take `COc1cc(/C=C/c2ccc3cccc(O)c3n2)cc(Br)c1OC`: the Potency was 20.6 µM (active).

On to `CCN(CC)C(=S)NC(=O)c1ccc(F)cc1`, for which the “activity change, negative = inhibition” value was -2.9%.

Turning to `Fc1ccc(/C=N/NC(=S)Nc2cccnc2)cc1`, the “activity change, negative = inhibition” value was -9.27%.

For the compound `O=C(O)CCCN1C(=O)/C(=C\c2ccccc2OCc2ccccc2)SC1=S`, the Potency is 7.31 µM (active).

As for `COc1ccc(S(=O)(=O)Nc2ccc3c(c2)n(C)c(=O)n3C)cc1F`, the “activity change, negative = inhibition” value is 40.4%.

Turning to `COCCCNC(=O)C(=O)Nc1ccc2c(c1)N(S(=O)(=O)c1cccs1)CCC2`, the Potency was 16.4 µM (active).

Regarding `Cc1ccc(/C=N/NC(=O)C2COc3ccccc3O2)s1` (stereo unspecified), the Potency is 23.1 µM (active).

Regarding `O=C(COc1ccc(C(=O)c2ccccc2)cc1)NCc1ccc(F)cc1`, the Potency was 4.61 µM (active).

Regarding `COc1cc(C(=O)NNC(=S)Nc2ccc(S(N)(=O)=O)cc2)cc(OC)c1OC`, the “activity change, negative = inhibition” value is -2.88%.

For the compound `CCc1ccc(NC(=O)C(C)OC(=O)/C=C/c2ccc(O)c(OC)c2)cc1` (stereo unspecified), the Potency was 20.6 µM (active).

With `Oc1cccc(/C=N/Nc2ccc(Cl)nn2)c1O`, the Potency is 14.6 µM (active).

As for `COc1ccc(CN(C)C(=O)Cn2cnc3c(NCc4ccccc4)ncnc32)cc1OC`, the “activity change, negative = inhibition” value was -11.9%.

Regarding `O=C(CN1CCC(NC(=O)Nc2ccc(F)cc2)CC1)Nc1ccccc1[N+](=O)[O-]`, the “activity change, negative = inhibition” value was -17.7%.

For the compound `COc1cc(C(=O)N/N=C/C2CC=CCC2)cc(OC)c1OC` (stereo unspecified), the “activity change, negative = inhibition” value was -7.05%.
